Screens as filed in PubChem.
Only some compounds are listed: those with a hit (about 2.2% of all), similar ones and a draw of the others.
APP 5UTR inh – APP translation inhibition; SH-SY5Y APP 5'UTR-luciferase reporter, luminescence; inhibition, % at 2 µM; 190,000 tested, 0.82% active; AID 1285;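 active means inhibition above a set limit, derived from the sample mean plus 3 SD, cut at about 45% in these data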
aSyn UTR inh – MLPCN primary screen, SNCA 5' untranslated region | 300,000 tested, 0.82% active | alpha-synuclein 5'UTR reporter, inhibitor activity | inhibition, % (tested at 7.5 µM); in the data active means inhibition above about 60%;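 further: H4 neuroglioblastoma cells stably carrying SNCA 5'UTR luciferase fusion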
KLF5 inhibitor – kruppel-like factor 5 inhibition; inhibition, % at 5 µM; DLD-1 KLF5 promoter-luciferase reporter, luminescence; 290,000 tested, 0.23% active;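 active means inhibition above a per-plate limit of that plate's mean compound inhibition plus 3 SD, cut at about 60% in these data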;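 further: higher means less KLF5 promoter-driven luciferase light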
BaF3 parental – parental Ba/F3 viability inhibition as JAK2V617F counter-screen; CellTiter-Glo ATP luminescence; inhibition, % at 5.6 µM; 220,000 tested, 1.1% active; AID 1486;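 active means inhibition above a per-campaign cutoff, the mean inhibition of all tested compounds plus 3 SD, cut at about 27% in these data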
Ba/F3 V617F tox – lowers viability of Ba/F3 cells expressing EpoR and JAK2V617F | ATP luminescence | inhibition, % at 5.6 µM | 220,000 tested, 1.1% active | AID 1446;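 active means inhibition above the campaign mean plus 3 SD over all tested compounds, cut at about 24% in these data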;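 further: cytokine-independent growth of Ba/F3 cells driven by EpoR plus mutant JAK2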
IEC-6 tox – counter-screen for KLF5 inhibitors: cytotoxicity in IEC-6 cells. IEC-6 cytotoxicity, luminescence viability. inhibition, % at 5 µM. 290,000 tested, 0.78% active; in the data active means inhibition above about 22%
Large screens that a line does not name were inactive.

Cc1ccc(C(=O)c2cc([N+](=O)[O-])ccc2N2CCOCC2)cc1	APP 5UTR inh 93, aSyn UTR inh 92
C=C1C(=O)C=C2CN(C(=O)c3ccccc3)[C@@](Cc3ccc(F)cc3)(C(=O)OC)[C@@H]12	APP 5UTR inh 96, aSyn UTR inh inconclusive, BaF3 parental 92, Ba/F3 V617F tox 97, IEC-6 tox 27
OCCN=C1CCCc2c1[nH]c1ccc(Br)cc21	aSyn UTR inh 62
Cc1ccccc1N1CCN(C2CCCN(C(=O)CCc3c(C)noc3C)C2)CC1 (stereo unspecified)	none (no result: APP 5UTR inh, BaF3 parental, Ba/F3 V617F tox)
Cc1[nH]n(-c2ccccc2)c(=O)c1N=Nc1ccc(C(N)=O)cc1	none (no result: APP 5UTR inh, BaF3 parental, Ba/F3 V617F tox)
O=C(O)/C=C/c1cccc(OCc2ccccc2)c1	none
COc1ccc(-c2cc3nc(CCl)[nH]c(=O)c3s2)cc1	aSyn UTR inh 71 (no result: APP 5UTR inh, BaF3 parental, Ba/F3 V617F tox)
COc1cc(/C=C/C(=O)O)cc(S(=O)(=O)NCc2ccco2)c1OC	BaF3 parental 90
Cc1ccc(OCC(=O)NNC(=O)C2CC(=O)N(c3ccc4c(c3)OCCO4)C2)cc1 (stereo unspecified)	none (no result: APP 5UTR inh, KLF5 inhibitor, BaF3 parental, Ba/F3 V617F tox, IEC-6 tox)
CCCCN(CC)CCNC(=O)c1cc2c(-c3ccc(Cl)cc3)nn(C)c2s1	aSyn UTR inh 79 (no result: APP 5UTR inh, BaF3 parental, Ba/F3 V617F tox)
O=C(Nc1nc2ccccc2[nH]1)c1ccc(Br)o1	none
Cn1c(C(=O)N2CCCC(C(=O)O)C2)cc2sccc21 (stereo unspecified)	BaF3 parental 95
Cc1ccc(NC(=S)N(CCN(C)C)C(C)c2ccco2)cc1Cl (stereo unspecified)	BaF3 parental 30.4, Ba/F3 V617F tox 26.6 (no result: APP 5UTR inh)
COc1ccc(-n2cc(-c3ccc(OC(F)F)cc3)[n+]3c2CCCCC3)cc1	BaF3 parental 64, Ba/F3 V617F tox 72
COc1ccc(NC(=O)CN2C(=O)CSC(C)C2=O)c(OC)c1 (stereo unspecified)	BaF3 parental 30
CCn1c2ccccc2c2cc(CNCc3ccc(OC)cc3OC)ccc21	aSyn UTR inh 63
CC(=O)Oc1c(C)c(=O)n(C)c2ccccc12	BaF3 parental 42, Ba/F3 V617F tox 66
Cc1oc2c(C)c3oc(=O)c(CCC(=O)N4CCC(C(=O)NCCC(=O)O)(c5ccccc5)CC4)c(C)c3cc2c1C	none (no result: APP 5UTR inh, BaF3 parental, Ba/F3 V617F tox)
Cc1ccc[n+](Cc2ccc([N+](=O)[O-])cc2)c1	none
O=C(NCCCCCCNC(=O)N1CCCCCC1)N1CCCCCC1	BaF3 parental 55, Ba/F3 V617F tox 50
COc1ccc(C(=O)Nn2c(SCC(=O)NCc3ccccc3)nc3ccccc3c2=O)cc1	aSyn UTR inh 77
Cc1ccc2c(c1)C=CC(C)(C)S2=O (stereo unspecified)	none
COc1ccc(C(=O)Nn2c(SCC(=O)NC3CCCC3)nc3ccccc3c2=O)cc1	none
Cc1cccc(C(=O)O/N=C(\N)c2ccccn2)c1	aSyn UTR inh 70 (no result: APP 5UTR inh, BaF3 parental, Ba/F3 V617F tox)
COc1ccc2nc(C)cc(Nc3ccc(C)cc3)c2c1	none (no result: APP 5UTR inh, BaF3 parental, Ba/F3 V617F tox)
CC(=O)c1cccc(NC(=O)CSc2ccc(-c3ccccn3)nn2)c1	aSyn UTR inh 69 (no result: APP 5UTR inh, BaF3 parental, Ba/F3 V617F tox)
CC(C)(C)c1ccc(C(O)CCCN2CCC(C(O)(c3ccccc3)c3ccccc3)CC2)cc1 (stereo unspecified)	aSyn UTR inh 111
Cc1ccc(C(C[N+](=O)[O-])c2c(-c3ccccc3O)[nH][nH]c2=O)cc1 (stereo unspecified)	none
COc1nc(Nc2nc3ccccc3c(=O)[nH]2)nc2ccc(C)cc12	aSyn UTR inh 89.9 (no result: APP 5UTR inh)
Cc1c(Cl)ccc2c(C(=O)NCCN3CCCCC3)cc(-c3ccccn3)nc12	none
CCCCN(CC)S(=O)(=O)c1ccc(C(=O)Nc2nnc(CSC)o2)cc1	BaF3 parental 42, IEC-6 tox 46
Cc1cc(NS(=O)(=O)c2ccc(NC(=O)CCSc3ccc(F)cc3)cc2)nc(C)n1	none (no result: APP 5UTR inh)
N#CCCCC#Cc1ccc2c(c1)COc1c3ccccc3nn1-2	aSyn UTR inh 77 (no result: APP 5UTR inh, KLF5 inhibitor, BaF3 parental, Ba/F3 V617F tox, IEC-6 tox)
O=[N+]([O-])c1ccc(O)c(/C=N/Nc2nc3ccccc3[nH]2)c1	APP 5UTR inh 81
CC(C)Cc1cc(-c2ccco2)c(C#N)c(N)n1	aSyn UTR inh 70
N=c1n(Cc2ccccc2)c2ccccc2n1CC(O)COc1ccc(Cl)cc1Cl (stereo unspecified)	aSyn UTR inh 90.1
Cn1c(=O)c(=O)n(C)c2cc(S(=O)(=O)N3CCc4ccccc43)ccc21	BaF3 parental 31
CCCc1nnc(NC(=O)CCC(=O)NCCc2ccc(OC)c(OC)c2)s1	APP 5UTR inh 73
CCOC(=O)Cn1nc(C)c2ccccc2c1=O	none
Cc1ccc(Cn2ccsc2=NC(=O)COC(=O)c2ccc(NC(=O)CC#N)cc2)cc1	none (no result: APP 5UTR inh, KLF5 inhibitor, BaF3 parental, Ba/F3 V617F tox, IEC-6 tox)
COc1ccc(-n2cccc2/C=C2/NC(=O)N(c3cccc(Cl)c3)C2=O)cc1	none
O=C(COC(=O)C1CC(=O)N(Cc2ccccc2)C1)Nc1ccc2c(c1)OCO2 (stereo unspecified)	APP 5UTR inh 52.6
O=C(c1ccco1)N1N=C(c2ccc(Br)cc2)CC1(O)C(F)(F)F (stereo unspecified)	BaF3 parental 74
O=C(/C=C/c1ccccc1)Nc1nc(-c2ccncc2)cs1	BaF3 parental 43, Ba/F3 V617F tox 39
Cc1cc(C)cc(NC(=O)CCNS(=O)(=O)c2cc(Br)cnc2N)c1	none (no result: APP 5UTR inh, BaF3 parental, Ba/F3 V617F tox)
COc1ccc(C(=O)c2c(NC(C)=O)sc3c2CCN(C(=O)OC(C)(C)C)C3)cc1	none (no result: APP 5UTR inh)
CCOC(=O)Cc1nn(Cc2nc(-c3ccc(C)cc3)cs2)c(=O)c2ccccc12	none (no result: APP 5UTR inh)
CC(=O)c1ccc(NC(=O)c2cnn3ccccc23)cc1	aSyn UTR inh 79
Cc1ccc(OCC(O)Cn2c(=N)n(Cc3ccccc3)c3ccccc32)cc1 (stereo unspecified)	none
Cc1ccc(C)c(N2CCN(C(=O)c3ccc(CS(=O)(=O)c4ccccc4C)o3)CC2)c1	none
CC1(C)CC(Nc2ccc(Nc3ccccc3)cc2)CC(C)(C)N1	BaF3 parental 29, Ba/F3 V617F tox 77 (no result: APP 5UTR inh)
Nc1cc(=O)[nH]c(SCc2nc3ccccc3n2Cc2ccccc2)n1	APP 5UTR inh 46
COC(=O)c1ccc(N2CCN(c3ccccc3)CC2)nc1	none (no result: APP 5UTR inh, BaF3 parental, Ba/F3 V617F tox)
CCC(NC(=O)Cc1c(C)c2cc3c(cc2oc1=O)OC(C)(C)CC3)C(=O)O (stereo unspecified)	none (no result: APP 5UTR inh, BaF3 parental, Ba/F3 V617F tox)
COc1ccc(/C=N/Nc2cc(C)nc3ccc(OC)cc23)c(OC)c1	aSyn UTR inh 117 (no result: APP 5UTR inh, BaF3 parental, Ba/F3 V617F tox)
CCOc1ccccc1CN1CCNC(=O)C1CC(=O)NCc1nccn1CC (stereo unspecified)	none (no result: APP 5UTR inh, BaF3 parental, Ba/F3 V617F tox)
NS(=O)(=O)c1ccc(CNC(=O)c2sccc2-c2ccccc2)cc1	none (no result: APP 5UTR inh, BaF3 parental, Ba/F3 V617F tox)
O=C1CN(CC(=O)Nc2cccc(Cl)c2Cl)c2ccccc2N1	none
CC(=O)Oc1ccc(-c2cccc(C(=O)N(C)c3ccc(O)cc3)c2)cc1	none
Cc1ccnc(NC(=O)c2ccc([N+](=O)[O-])o2)c1	none
O=c1c2c(nc3c(-c4ccc(Cl)cc4)c[nH]n13)CCCC2	aSyn UTR inh 66
O=C1c2cccc3cccc(c23)C(=O)N1Cc1cccnc1	none (no result: APP 5UTR inh)
CCOC(=O)c1sc(Nc2nc(C)cc(OC)n2)nc1C	none
O=C(NC1CCCC1)c1cc(COc2ccc3ncccc3c2)on1	BaF3 parental 44, Ba/F3 V617F tox 36 (no result: APP 5UTR inh)
